PNC inhibitor: High Content Assay for Compounds that inhibit the Assembly of the Perinucleolar Compartment; PC3M PTB-GFP, PNC prevalence imaging, 16 h; stronger effect = lower value; activity change (PNC), negative = inhibition, % at 10 µM; 140,000 tested, 3.1% active;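 active means readout at or below -70, meaning at least 70% loss of cells showing the perinucleolar compartment, a nuclear body marking cancer cells; inconclusive means readout between -30 and a set limit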;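 further: plate controls were DMSO wells for no effect and camptothecin positive control wells for full effect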
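Compounds are pinned in duplicate onto adhered PC3M cells stably expressing GFP-tagged PTB and incubated 16 h at 37 C. Cells are then fixed, nuclei stained with Hoechst, and PNC-positive cells counted.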
HTT aggregate: qHTS Multiplex Assay to Identify Dual Action Probes in a Cell Model of Huntington: Aggregate Formation (GFP); PC12 HttQ103-GFP aggregates, Acumen cytometry, 40 h; Potency, µM (highest dose often 46.1 µM), for inactives: at the top dose activity change, negative = inhibition, usual class: inhibitors; 220,000 tested, 1.1% active; further: potency means the concentration at half of the fitted maximal effect; on the % scale 0 is the no-effect control and ±100 the full control effect; nearly all actives have a fitted effect of over 60% in size
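Huntingtin Q103 exon 1–GFP aggregates in induced PC12 cells (100 nM tebufenozide) were quantified by cytometry from lysates, with compounds dosed in titration.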
CBFb-RUNX1 inh: qHTS Assay for Compounds Blocking the Interaction Between CBF-beta and RUNX1 for the Treatment of Acute Myeloid Leukemia. Runt-related transcription factor 1 (Homo sapiens) + Core-binding factor subunit beta …. AlphaScreen CBFb-His/RUNX1-biotin binding, biochemical. Potency, µM (highest dose often 59.8 µM), without a hit: at the highest dose activity, negative = inhibition, hits mostly inhibitors. 230,000 tested, under 10 active; further: % of control where 0% means no effect
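AlphaScreen proximity signal reports loss of binding between His-tagged CBF-beta and biotin-labelled RUNX1, each at 30 nM. Proteins are pre-associated for 20 minutes, compounds added for 15 minutes, then beads for 90 minutes, all at ambient temperature.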
HPGD inh: qHTS Assay for Inhibitors of HPGD (15-Hydroxyprostaglandin Dehydrogenase); 15-hydroxyprostaglandin dehydrogenase [NAD(+)] (Homo sapiens), P15428; purified HPGD, NADH fluorescence kinetic, PGE2 substrate; Potency, µM, without a hit: top-dose activity change, negative = inhibition, hits mostly inhibitors; 150,000 tested, 4.3% active; active means well fitted inhibition curve with a large enough effect, not every such curve was filed as active; inconclusive means small, poorly fitted or top-dose-only effect, or another doubt; inactive means no such curve, though single readings can be large or run the other way; further: potency means the concentration at half of the fitted maximal effect; on the % scale 0 is the no-effect control and ±100 the full control effect
Target sequence (P15428 whole entry, looked up): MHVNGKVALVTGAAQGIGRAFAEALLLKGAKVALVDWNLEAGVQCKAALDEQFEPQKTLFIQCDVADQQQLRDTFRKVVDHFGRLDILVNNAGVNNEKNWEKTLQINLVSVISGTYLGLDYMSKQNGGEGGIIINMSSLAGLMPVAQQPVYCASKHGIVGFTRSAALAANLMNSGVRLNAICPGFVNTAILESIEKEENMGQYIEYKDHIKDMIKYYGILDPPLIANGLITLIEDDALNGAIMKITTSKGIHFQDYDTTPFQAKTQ
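NADH formation kinetics: reaction with 30 uM PGE2 and 1 mM NAD+ (final), 20 nM enzyme, Tris-HCl pH 8 with Tween 20, after 15 min compound preincubation at room temperature. Fluorescence change, last versus first of five reads.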
ALDH1A1 inh: qHTS Assay for Inhibitors of Aldehyde Dehydrogenase 1 (ALDH1A1) | Aldehyde dehydrogenase 1A1 (Homo sapiens), P00352 | 220,000 tested, 7.3% active | Potency, µM (titrated, usually from 75.3 µM), for the others: top-dose activity, negative = inhibition, most hits filed as inhibitors | AID 1030, 2008 | Purified ALDH1A1, NADH fluorescence, propionaldehyde substrate; active means well fitted inhibition curve with a large enough effect, not every such curve was filed as active; inconclusive means small, poorly fitted or top-dose-only effect, or another doubt; inactive means no such curve, though single readings can be large or run the other way;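 further: potency means the concentration at half of the fitted maximal effect; plate controls were no enzyme wells and a reference inhibitor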
HTT ATP protect: qHTS Multiplex Assay to Identify Dual Action Probes in a Cell Model of Huntington: Cytoprotection (ATP); PC12 HTT-Q103 induced, cytoprotection, ATP luminescence, 40 h; Potency, µM (doses to about 56.4 µM), without a hit: cytoprotection (ATP increase), most hits filed as activators; 230,000 tested, 0.14% active; further: potency means the concentration at half of the fitted maximal effect; % of control where 0% means no effect; nearly all actives have a fitted effect of over 45% in size
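Quantitative HTS on tebufenozide-induced (100 nM) PC12 cells expressing HTTQ103 exon 1–GFP; compounds tested as a concentration series; survival measured via cellular ATP.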
* marks the source's active call; other numbers are inactive results; [ ] = another dose, or the depositor's remark. This is a sample that favours compounds with a hit; in the whole collection about 11% have one here. Unless noted, the call rests on the fitted dose curve; in most records, active means well fitted curve in the direction sought with a large enough effect; inconclusive means small, poorly fitted or top-dose-only effect, or another doubt; inactive means no such curve, though single readings can be large; an effect the other way counts as inactive or inconclusive.

For CCOc1ccc(NC(=O)Cn2c(=O)oc3ccccc32)cc1 the results were PNC inhibitor -15, HTT aggregate -4%, CBFb-RUNX1 inh 4%, HPGD inh 10µM*, ALDH1A1 inh -8% and HTT ATP protect 11%.
`Cc1occc1-c1nnc(SCC(=O)NCc2ccco2)n1CC(C)C` gave PNC inhibitor 1, HTT aggregate 2%, CBFb-RUNX1 inh -15%, HPGD inh -13%, ALDH1A1 inh inconclusive and HTT ATP protect 4%.
`COc1cccc(OCc2nnc(SCC(=O)NCc3ccco3)n2CCc2ccccc2)c1` gave PNC inhibitor 42, HTT aggregate 21%, CBFb-RUNX1 inh -23%, HPGD inh -23%, ALDH1A1 inh 22µM* and HTT ATP protect -21%.
`O=C(NCc1ccco1)c1nc2c(nnn2Cc2cccc(Cl)c2)c(=O)[nH]1` gave PNC inhibitor 57, HTT aggregate -9%, CBFb-RUNX1 inh -4%, HPGD inh 0.35µM*, ALDH1A1 inh 28µM* and HTT ATP protect 4.5µM*.
For CCCCCCCCCCCCCCCC(=O)O[C@H](CC(=O)O)C[N+](C)(C)C the results were CBFb-RUNX1 inh -2%[21.7 µM], HPGD inh -18%, ALDH1A1 inh -4% and HTT ATP protect inconclusive.
Screening COc1cc(NC(=O)c2cccc(C)c2)c(OC)cc1NC(=O)CN1CCCCC1 returned HTT aggregate 7%[9.22 µM], CBFb-RUNX1 inh -6%, ALDH1A1 inh inconclusive and HTT ATP protect -5%[10 µM].
For CN(C)Cc1ccccc1-c1cc(N(C)C)ncn1 the results were HPGD inh -4%, ALDH1A1 inh -5% and HTT ATP protect 12%.
CC[C@@H](C)C(N)C(=O)O (some centres not stated) was read as HTT aggregate 19%, CBFb-RUNX1 inh 1% and HTT ATP protect -8%.
COC(=O)/C=C/c1ccc(OC(=O)OC)c(OC(=O)OC)c1 was read as PNC inhibitor -7, HTT aggregate inconclusive, CBFb-RUNX1 inh -7%, HPGD inh 0% and ALDH1A1 inh 21%.
`CN(C)c1ccc(P(=O)(OCc2ccccc2)C(O)c2ccccc2)cc1` (configuration not stated) gave HTT aggregate -23%[9.22 µM], CBFb-RUNX1 inh -7%, ALDH1A1 inh -15% and HTT ATP protect 1%[10 µM].
`CC(C)CCNC(=O)[C@H](CSCc1ccccc1)N1Cc2ccccc2C1=O` gave PNC inhibitor 24, HTT aggregate 0%, CBFb-RUNX1 inh -3%[2.36 µM], HPGD inh -1% and ALDH1A1 inh -9%.
For Cc1nc2ccccc2n1CCCOc1ccccc1 the results were PNC inhibitor -105*, HTT aggregate inconclusive, CBFb-RUNX1 inh 8%, HPGD inh -4%, ALDH1A1 inh -7% and HTT ATP protect 6%[1.9 µM].
`CC(=O)c1ccc(N2CCN(c3ccc(S(=O)(=O)NCCCN(C)C)cc3[N+](=O)[O-])CC2)cc1` gave HTT aggregate inconclusive, CBFb-RUNX1 inh 2%, ALDH1A1 inh 19µM* and HTT ATP protect -22%.
Screening COc1ccc(OCCNC(=S)Nc2cccc3ccccc23)cc1 returned PNC inhibitor 30, HTT aggregate -27%, CBFb-RUNX1 inh -8%, HPGD inh -12%, ALDH1A1 inh 4% and HTT ATP protect 10%[10 µM].
Screening COc1ccccc1C(=O)NC(=S)N1CCc2ccccc21 returned HTT aggregate 4%, CBFb-RUNX1 inh 6%, ALDH1A1 inh 14µM* and HTT ATP protect -2%.
